Reference: PubChem BioAssay (Tox21)
Inconclusive results are not listed. Values without a mark were called inactive. Calls of active or inactive are those of the source. Calls come from the whole dose curve.

Test: p53 small molecule agonists, cell-based qHTS assay with rat liver microsomes (AID 1963578)
Settings: HCT-116 p53RE-bla, beta-lactamase ratio, 16 h; series mostly up to 66 µM; activation: at the top concentration
Description: U.S. Tox21 Program National Center for Advancing Translational Sciences [NCATS] Division of Preclinical Innovation [DPI] U.S. Environmental Protection Agency [EPA] National Institutes of Environmental Health Sciences [NIEHS] National Toxicology Program [NTP] U.S. Food and Drug Administration [FDA] Tox21 Assay Overview: p53, a tumor suppressor protein, is activated following cellular insult, including DNA damage and other cellular stresses. The activation of p53 regulates cell fate by inducing DNA repair, cell cycle arrest, apoptosis, or cellular senescence. The activation of p53, therefore, is a good indicator of DNA damage and other cellular stresses. […] The activation of the reporter gene under culture conditions can be detected by fluorescence intensity. This cell line was used to screen the Tox21 10K compound library in the condition of presence of rat liver microsomes and to identify agonists that activate the p53 signaling pathway after in vitro metabolic activation (Ooka et al., Archive of Toxicology 96:1975-1987, 2022).
Tox21 Assay Protocol Summary: The p53RE-bla cells were dispensed at 4,000cells/3ul/well in 1536-well black-clear bottom plates. After the assay plates were incubated at 37 C, 5% CO2 incubator for 5 hours, 23 nL of compounds dissolved in DMSO, positive controls or DMSO only was transferred to the assay plate. Following compound addition, 3 uL of rat liver microsomes (Molecular Toxicology, Boone, NC) at final concentration of 0.5 mg/mL and 1uL of Beta-Nicotinamide adenine dinucleotide 2-phosphate (NADPH) at final concentration of 0.5 mg/mL were transferred to the assay plate. The plates were incubated at 37 C for 16 hours. 1 uL of LiveBLAzer detection mixture was added to each well and the plates were incubated at room temperature in the dark for 2 h.
% is set by controls: 0 for no effect and ±100 for the full control effect.

Row | Compound | activation | Potency
1 | CCCCCCCC/C=C\CCCCCCCC(=O)NCc1ccc(O)c(OC)c1 | 1.03% [at 30.3 µM] | 
2 | CCCCC/C=C\C/C=C\CCCCCCCC(=O)NC(C)c1ccccc1 (stereo not given) | 1.64% [at 30.3 µM] | 
3 | CC(=O)N1CCN(c2ccc(OC[C@H]3CO[C@](Cn4ccnc4)(c4ccc(Cl)cc4Cl)O3)cc2)CC1 | -9.11% | 
4 | CCc1ccc(O)c(C(C)(C)C)c1 | 3.37% | 
5 | NC1=NCC2c3ccccc3Cc3ccccc3N12 (stereo not given) | 8% [at 30.3 µM] | 
6 | CC1=CCC(C(C)C)C=C1 (stereo not given) | -3.55% | 
7 | CCCCC(CC)COCCCN (stereo not given) | 2.69% | 
8 | COC(=O)NCCC[Si](OC)(OC)OC | -0.39% | 
9 | CCCCOC(=O)c1ccccc1 | 6.48% | 
10 | CN(C)c1ccc(C=O)cc1 | -0.467% | 
11 | Cc1ccc(O)c(N)c1 | 0.225% | 
12 | CC(C(=O)O)c1ccc2c(c1)[nH]c1ccc(Cl)cc12 (stereo not given) | -5.81% [at 30.3 µM] | 
13 | CN(C)CC/C=C1\c2ccccc2COc2ccccc21 | 1.17% [at 30.3 µM] | 
14 | CC(=O)Nc1ccc(S(=O)(=O)Nc2ccc([N+](=O)[O-])cc2)cc1 | -3.18% [at 30.3 µM] | 
15 | CCC[Si](OC)(OC)OC | 0.149% | 
16 | CC1CCCNC1 (stereo not given) | -11.4% | 
17 | CC(=O)c1ccc(OCC(=O)N2CCCCC2)cc1 | -3.98% [at 30.3 µM] | 
18 | O=C1c2ccccc2C(=O)c2c1ccc(O)c2O | -3.04% [at 30.3 µM] | 
19 | CCC(C)OC(=O)N1CCCCC1CCO (stereo not given) | 3.32% | 
20 | CCCCc1ccc2nc(NC(=O)OC)[nH]c2c1 | -4.34% [at 30.3 µM] | 

Row | Compound | activation | Potency
21 | CCCCCCOC(=O)c1ccc(O)cc1 |  | inactive
22 | CCc1ccc(C(c2ccc(CC)cc2)C(Cl)Cl)cc1 | -1.06% | 
23 | COc1ccc2cc(S(=O)(=O)N[C@H](CC(=O)N[C@H](Cc3ccc(CN4[C@H](C)CCC[C@@H]4C)cc3)C(=O)N(C)C(C)C)c3ccc4c(c3)OCO4)ccc2c1 | -5.44% | 
24 | CN(C)CCOc1ccc(/C(=C(/CCCl)c2ccccc2)c2ccccc2)cc1 | 4.43% | 
25 | Fc1ccc(C(c2ccc(F)cc2)N2CCNCC2)cc1 | 5.94% [at 30.3 µM] | 
26 | Cc1ccc(O)c(O)c1 | -2.42% | 
27 | CC[C@H](C)COC(=O)/C=C/c1ccc(N=Cc2ccc(OC)cc2)cc1 | 0.11% | 
28 | CCCCCOc1ccccc1/C(=C\SC)n1ccnc1 | -0.506% [at 30.3 µM] | 
29 | COc1cc(NC(C)CCCN)c2ncccc2c1 (stereo not given) | 0.809% [at 30.3 µM] | 
30 | CCCCCCCCCCCC(=O)[O][Sn]([CH2]CCC)([CH2]CCC)[O]C(=O)CCCCCCCCCCC | -0.905% [at 30.3 µM] | 
31 | C1CN(SSN2CCOCC2)CCO1 |  | inactive
32 | CC(CN(C)C)CN1c2ccccc2CCc2ccccc21 (stereo not given) | 4.46% [at 30.3 µM] | 
33 | CNC(=S)NN | -10.5% | 
34 | CCCCN(CCCC)C(=S)SSC(=S)N(CCCC)CCCC | -8.52% | 
35 | Cc1ccc(O)c([C@H](CCN(C(C)C)C(C)C)c2ccccc2)c1 | 5.83% [at 30.3 µM] | 
36 | CCOC(=O)CC(O)(CC(=O)OCC)C(=O)OCC | -2.82% | 
37 | CN(C)c1ccc(C2(c3ccc(N(C)C)cc3)OC(=O)c3cc(N(C)C)ccc32)cc1 | 2.76% | 
38 | O=[N+]([O-])c1cc(C2CCCCC2)c(O)c([N+](=O)[O-])c1 | -0.304% | 
39 | CCCN(C1CCN(C(=O)C2CCNCC2)CC1)[C@@H]1CCc2ccc(OC)cc2C1 | -2.21% | 
40 | CN[C@H]1CC[C@@H](c2ccc(Cl)c(Cl)c2)c2ccccc21 | 2.57% [at 30.3 µM] | 
